Assay results from PubChem BioAssay AID1445 (SRMLSC, 2008).
Out of some 220,000 compounds screened, about 910 (0.41%) were called active. The full list was thinned out, with actives kept by preference. Measured potencies and affinities stand elsewhere. A number with no mark means an inactive call.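 Rule for the calls: active = primary inhibition above the hit cutoff, then over 50% inhibition at one or more dose response concentrations (cut at about 23% in these data, passing the limit was not always enough); inconclusive = conflicting primary data, or primary hits not chosen for dose response; inactive = low primary inhibition, or under 50% at every dose.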

Each compound was assayed against Aminopeptidase N (Plasmodium falciparum (isolate 3D7)) (UniProt O96935) (assay: P. falciparum M1AAP inhibitors, biochemical, fluorogenic H-Leu-NHMec substrate, 1536-well (AID 1445;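 note: plate controls were DMSO full reaction for no effect and no enzyme background for full effect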)). Details: recombinant M1AAP, H-Leu-NHMec fluorogenic kinetic assay; at 30 µM, hits give high values unless noted.
Aminopeptidase N (Plasmodium falciparum (isolate 3D7)), sequence (O96935 whole entry, looked up): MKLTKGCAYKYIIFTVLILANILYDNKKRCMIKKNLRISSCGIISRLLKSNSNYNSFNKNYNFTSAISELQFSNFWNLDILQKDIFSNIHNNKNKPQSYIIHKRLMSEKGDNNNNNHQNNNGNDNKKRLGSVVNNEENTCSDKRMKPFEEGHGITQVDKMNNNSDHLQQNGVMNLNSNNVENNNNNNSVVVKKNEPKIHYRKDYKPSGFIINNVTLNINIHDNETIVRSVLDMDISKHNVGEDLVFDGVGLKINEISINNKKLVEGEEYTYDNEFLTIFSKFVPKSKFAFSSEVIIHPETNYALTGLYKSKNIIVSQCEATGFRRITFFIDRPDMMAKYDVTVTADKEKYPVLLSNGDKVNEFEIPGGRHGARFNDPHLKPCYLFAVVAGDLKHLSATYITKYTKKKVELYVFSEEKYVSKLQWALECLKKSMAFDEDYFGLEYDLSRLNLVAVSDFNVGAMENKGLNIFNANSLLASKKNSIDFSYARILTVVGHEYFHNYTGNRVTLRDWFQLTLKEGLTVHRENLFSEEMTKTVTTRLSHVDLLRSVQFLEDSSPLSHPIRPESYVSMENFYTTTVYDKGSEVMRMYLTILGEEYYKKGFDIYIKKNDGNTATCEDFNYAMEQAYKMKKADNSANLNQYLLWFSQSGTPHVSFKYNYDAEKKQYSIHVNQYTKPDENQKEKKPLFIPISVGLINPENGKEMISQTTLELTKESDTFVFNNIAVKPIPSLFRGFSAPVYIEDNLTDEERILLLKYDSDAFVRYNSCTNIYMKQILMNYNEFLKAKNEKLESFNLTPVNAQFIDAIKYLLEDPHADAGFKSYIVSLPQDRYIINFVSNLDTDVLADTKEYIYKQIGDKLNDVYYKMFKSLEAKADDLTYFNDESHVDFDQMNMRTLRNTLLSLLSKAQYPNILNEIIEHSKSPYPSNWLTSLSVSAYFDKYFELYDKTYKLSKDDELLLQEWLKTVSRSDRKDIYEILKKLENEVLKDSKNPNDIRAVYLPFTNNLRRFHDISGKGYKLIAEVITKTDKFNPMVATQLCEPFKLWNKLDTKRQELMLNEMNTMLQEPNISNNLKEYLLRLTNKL

| Compound | inhibition |
| --- | --- |
| N#Cc1c(-c2ccccc2)c(C#N)c2nc3ccccc3n2c1N | 3.17% |
| O=C(CSc1nnc(CCCN2C(=O)c3cccc4cccc(c34)C2=O)n1-c1ccccc1)N1CCCCC1 | 3.42% |
| CN(C)c1ccc(/C=C2\C(=N)N3C(=NC2=O)Sc2cc(S(C)(=O)=O)ccc23)cc1 | 12.4% |
| FC(F)(F)c1ccc(Oc2ccccc2Cl)nc1 | 2.42% |
| N#C/C(=C\c1ccc(O)cc1)c1nc2ccccc2o1 | 7.39% |
| COc1ccc(-c2nc(CSCC(=O)N3CCN(C)CC3)c(C)o2)cc1OC | 1.38% |
| CC1CCCC(C)N1NC(=S)Nc1ccc(OC(F)F)cc1 (configuration not stated) | 3.89% |
| N/C(=N\OC(=O)Cc1ccccc1[N+](=O)[O-])c1ccccn1 | -2.27% |
| O=C(CSc1nnc(CCCN2C(=O)c3cccc4cccc(c34)C2=O)n1-c1ccccc1)NCCCO | 13.2% |
| CCn1nnnc1NCc1ccc(N2CCCC2)cc1 | 5.58% |
| O=C1c2oc3ccccc3c(=O)c2C(c2cccc(O)c2)N1CCCN1CCOCC1 (configuration not stated) | 26.8% (active) |
| CCc1cc2c(CN3CCN(CCO)CC3)cc(=O)oc2cc1O | 11.5% |
| O=Cc1ccc(-c2ccc(C(=O)O)cc2)o1 | 7.72% |
| O=C(O)C1C2C=CC(C2)C1C(=O)NCc1ccccn1 (configuration not stated) | -0.69% |
| O=C(O)CSc1nc(-c2ccccc2)nc2c1oc1ccccc12 | 8.15% |
| O=C(O)c1ccc(-c2nc3ccccc3s2)o1 | -2.11% |
| CC12CC(NC(=O)N1Cc1ccccc1)c1ccccc1O2 (configuration not stated) | 25.3% (active) |
| O=[N+]([O-])c1cccc(S(=O)(=O)Nc2nc3ccccc3nc2Nc2cccc(S(=O)(=O)N3CCCCC3)c2)c1 | 9.64% |
| COc1ccccc1NS(=O)(=O)c1cc(NC(=O)c2cccs2)ccc1N1CCOCC1 | 3.5% |
| O=C(O)c1cccc(S(=O)(=O)Nc2ccccc2Cl)c1 | 0.86% |
| CCN(CC)CC(C)(C)NS(=O)(=O)c1ccc(Cl)cc1 | -1.17% |
| Cc1cc(O)c(C=Nc2cccc(Cl)c2)c(=O)o1 | 13.6% |
| Cc1c(Cl)cccc1N1C(=O)CC(NNC(=O)c2cccnc2)C1=O (configuration not stated) | 8.09% |
| O=S(=O)(Nc1ncccn1)c1ccc(NS(=O)(=O)c2cc(Cl)ccc2Cl)cc1 | 30.4% |
| COc1ccc(S(=O)(=O)Nc2cc(Cl)ccc2OC)cc1 | 4.45% |
| COCCNC(=O)CN(C(=O)Cn1nnc2ccccc21)c1ccccc1 | 6.84% |
| COc1cccc(OC)c1OCCNCCO | 9.5% |
